Structures are written as SMILES. The panel holds about 83,000 compounds, 20% with a hit somewhere; the sample as a whole holds those more often.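 Testing used 96-well plates and a 48-hour single-concentration exposure. Example: -40 means 40% of the starting cells died.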 Unmarked numbers belong to inactive results. Active and inactive are the calls of the source. Rule for the calls: active = growth percent below 10; inactive = the rest.

One assay relates to HCT-15 colon. Description: NCI-60 one-dose screen, 48 h (100 = growth as untreated, 0 = no growth, -100 = all killed). To be noted: 10 µM unless noted.
In the case of `CC(C)(C)OC(=O)Nc1ccc2c(c1)C(NC(=O)Nc1cccc(C#N)c1)CC(C)(C)O2` (stereo unspecified), the growth is 34.2%.
The same measure, in the same setting: as for `O=C(NCCc1ccc(O)c(O)c1)C12CC3CC(CC(C3)C1)C2`, the figure is 91.8%; as for `CC1=NOC(=O)/C1=C\c1ccc(O)cc1`, 104%; as for `O=C1/C(=C\c2cccnc2)SC(=S)N1CCc1ccc(O)cc1`, 19.2%.
For `Cn1cc(-c2csc(-c3cccc(F)c3)n2)c2cccnc21`, the growth was -43.3% [100 µM] (active).
In the case of `C=CCn1c(C)nc2cc(Nc3nc(Cl)nc4ccccc34)ccc21`, the growth was 92.3%.
Turning to `O=C(NC(Cc1nnc2n(Cc3ccccc3)c(=O)c3c4c(sc3n12)CCCC4)c1ccc(Cl)cc1)c1ccccc1` (stereo unspecified), the growth is 68.3%.
Consider `N#Cc1c(-c2cccc(Cl)c2)cc(-c2cccc(Cl)c2)[nH]c1=O`, for which the growth is 44.9%.
As for `Clc1cccc(Cl)c1/C=C/c1cc(/C=C/c2c(Cl)cccc2Cl)[nH]n1`, the growth is 27.7%.
For the compound `O=C1c2cccc(NCCN=Cc3cc([N+](=O)[O-])ccc3O)c2C(=O)c2c(NCCN=Cc3cc([N+](=O)[O-])ccc3O)cccc21`, the growth was 82%.
Consider `COC(=O)[C@H](CSC)N(C)C(=O)[C@@H]1CSSC[C@@H](NC(=O)c2nc3ccccc3cc2O)C(=O)NCC(=O)N1C`, for which the growth is 99.1%.
On to `O=C1N=c2cc3c(cc2=C/C1=C/c1sc(=S)n(CCc2ccc(O)cc2)c1O)OCCO3`, for which the growth was 9.98% (active).
Same read-out and setting: as for `O=C1CC(N2C(=O)/C(=C/C(Cl)=C\c3ccc([N+](=O)[O-])cc3)SC2=S)C(=O)N1c1ccc(O)cc1` (stereo unspecified), the figure is -38.2% (active); as for `CC(C)(C)C(CCc1ccc(Cl)cc1)N1CCN(C2CCCCC2)CC1` (stereo unspecified), 38.1%.
`COC1=C(OC)C(=O)C(OC)=C(OC)C1=O`: the growth is 108%.
Consider `COc1cc2ncn3c(=O)c4c5c(sc4nc3c2cc1OC)CCCC5`, for which the growth is 99.9%.
On the same count and under the same terms, as for `CCn1c(C)nc2cc(C(N)=O)ccc21`, the figure is 92.8%.
`O=C(CCCCCCSc1nc(-c2ccccc2)cc(-c2ccc(Cl)cc2)n1)NO`: the growth is 15.6%.
On the same count and under the same terms, as for `O=C(Nc1cccc(C(F)(F)F)c1)Nc1cccc(C(F)(F)F)c1`, the figure is 10.7%; as for `COc1ccc(NC(=O)c2nc(-c3cc(OC)c(OC)c(OC)c3)n(-c3cccc4ccccc34)n2)cc1OC`, 14.5%; as for `CCSC1=NC2C(N(CC)C(=O)N2CC)N1/N=C/C=C/c1ccccc1[N+](=O)[O-]` (stereo unspecified), 10.7%.
As for `CC(C)C(=O)Nc1n[nH]c2cc(-c3cccc(NS(=O)(=O)C4CC4)c3)ccc12`, the growth was 84.3%.
The same measure, in the same setting: as for `Cn1c(=O)c2[nH]c(NN)nc2n(C)c1=O`, the figure is 97.2%.

For another assay, the system named is HT29 colon. The assay is described as above. As to conditions: 10 µM unless noted.
As to `O=C1Nc2ccccc2/C1=C/c1cn(C(=O)c2c(Cl)cccc2Cl)c2ccccc12`, the growth is 69.7%.
Take `C=CCn1c(C)nc2cc(Nc3nc(N4CCCC4)nc4ccccc34)ccc21`: the growth was 5.63% (active).
On to `COc1ccc2nc(NNC(=O)c3cnccn3)c3cccn3c2c1`, for which the growth is 10%.
For the compound `CC(=O)OC1CCC2(C)C(=CC3C4CCC(=O)C4(C)CCC32)C1` (stereo unspecified), the growth is 99.7%.
For `Cc1ccc(-n2c(-c3ccccc3)c(-c3ccccc3)c3c(SCC(=O)n4[nH]c(N)cc4=O)ncnc32)cc1`, the growth was 94%.
The same measure, in the same setting: as for `C[C@@H]1N=C(c2ccc3ccccc3n2)Nc2nc3ccccn3c2C1=O`, the figure is 115%.
Turning to `N[C@@H](CCCCNCC(=O)O)C(=O)O`, the growth is 116%.
As to `Clc1cccc(Cl)c1C(Nc1nc2ccccc2s1)Nc1nc2ccccc2s1`, the growth is 108%.
Turning to `COc1cc(/C=C/C(=O)c2c(C)nc3ccccc3c2C)ccc1OCCCN1CCN(C(=O)c2ccco2)CC1`, the growth was 6.55% (active).
On the same count and under the same terms, as for `Cc1ccc(Cc2cnc(NC(=O)c3ccc4noc(-c5ccccc5)c4c3)s2)cc1`, the figure is 65.3%; as for `CC(=O)c1nc(Nc2ccc(C)cc2)sc1C`, 105%.
In the case of `Cc1c(C(=O)OC(=NC2CCCCC2)NC2CCCCC2)sc2c1c(=O)nc1c(C#N)n[nH]n12`, the growth was 96.2%.
With `O=C(CCc1nnc(CN(c2ccccc2)c2ccccc2)o1)c1nc2ccccc2[nH]1`, the growth is 93.4%.
On the same count and under the same terms, as for `O=C(CC(SCc1ccccc1)c1ccccc1)c1ccccc1` (stereo unspecified), the figure is 86.8%; as for `COc1ccc(-c2nc3ccc4[nH]ncc4c3c3c2CCCC3)cc1B(O)O`, 67.2%.
Consider `CC(C)(C)OC(=O)Nc1ccc2c(c1)C(NC(=O)Nc1cccc(C#N)c1)CC(C)(C)O2` (stereo unspecified), for which the growth was 55%.
Consider `O=C(NCCc1ccc(O)c(O)c1)C12CC3CC(CC(C3)C1)C2`, for which the growth was 102%.
On to `CC1=NOC(=O)/C1=C\c1ccc(O)cc1`, for which the growth was 106%.
Consider `O=C1/C(=C\c2cccnc2)SC(=S)N1CCc1ccc(O)cc1`, for which the growth was 105%.
As to `Cn1cc(-c2csc(-c3cccc(F)c3)n2)c2cccnc21`, the growth is -71.7% [100 µM] (active).
As for `C=CCn1c(C)nc2cc(Nc3nc(Cl)nc4ccccc34)ccc21`, the growth was 98.8%.
Consider `O=C(NC(Cc1nnc2n(Cc3ccccc3)c(=O)c3c4c(sc3n12)CCCC4)c1ccc(Cl)cc1)c1ccccc1` (stereo unspecified), for which the growth was 89.1%.
In the case of `N#Cc1c(-c2cccc(Cl)c2)cc(-c2cccc(Cl)c2)[nH]c1=O`, the growth is 114%.
Consider `Clc1cccc(Cl)c1/C=C/c1cc(/C=C/c2c(Cl)cccc2Cl)[nH]n1`, for which the growth is 10.7%.
Regarding `O=C1c2cccc(NCCN=Cc3cc([N+](=O)[O-])ccc3O)c2C(=O)c2c(NCCN=Cc3cc([N+](=O)[O-])ccc3O)cccc21`, the growth is 37.1%.
Regarding `COC(=O)[C@H](CSC)N(C)C(=O)[C@@H]1CSSC[C@@H](NC(=O)c2nc3ccccc3cc2O)C(=O)NCC(=O)N1C`, the growth was 76.1%.
On the same count and under the same terms, as for `O=C1N=c2cc3c(cc2=C/C1=C/c1sc(=S)n(CCc2ccc(O)cc2)c1O)OCCO3`, the figure is 21.2%.
Take `O=C1CC(N2C(=O)/C(=C/C(Cl)=C\c3ccc([N+](=O)[O-])cc3)SC2=S)C(=O)N1c1ccc(O)cc1` (stereo unspecified): the growth is -16.7% (active).
In the case of `CC(C)(C)C(CCc1ccc(Cl)cc1)N1CCN(C2CCCCC2)CC1` (stereo unspecified), the growth was 12.6%.
Consider `COC1=C(OC)C(=O)C(OC)=C(OC)C1=O`, for which the growth was 104%.
`COc1cc2ncn3c(=O)c4c5c(sc4nc3c2cc1OC)CCCC5`: the growth is 91.8%.
For `CCn1c(C)nc2cc(C(N)=O)ccc21`, the growth is 98.7%.
As to `O=C(CCCCCCSc1nc(-c2ccccc2)cc(-c2ccc(Cl)cc2)n1)NO`, the growth was 4.56% (active).
Consider `O=C(Nc1cccc(C(F)(F)F)c1)Nc1cccc(C(F)(F)F)c1`, for which the growth is 3.56% (active).
With `COc1ccc(NC(=O)c2nc(-c3cc(OC)c(OC)c(OC)c3)n(-c3cccc4ccccc34)n2)cc1OC`, the growth is 30%.
In the case of `CCSC1=NC2C(N(CC)C(=O)N2CC)N1/N=C/C=C/c1ccccc1[N+](=O)[O-]` (stereo unspecified), the growth was 3.47% (active).
The same measure, in the same setting: as for `CC(C)C(=O)Nc1n[nH]c2cc(-c3cccc(NS(=O)(=O)C4CC4)c3)ccc12`, the figure is 76.2%; as for `Cn1c(=O)c2[nH]c(NN)nc2n(C)c1=O`, 105%.

The values above are taken from PubChem BioAssay (NCI).
